In PubChem BioAssay AID743110 (Vanderbilt Specialized Chemistry Center, 2013):
Measured potencies and affinities stand elsewhere. Calls of active or inactive are those of the source.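 How the source made its calls: active means Blocks human M5 receptor in a calcium assay, with half-maximal inhibiting concentration under 10 µM; inactive means the rest.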

Biological target: Muscarinic acetylcholine receptor M5 (Homo sapiens) (UniProt P08912)
Experiment: inhibition of ACh-evoked human M5 signalling – cell-based, CHO-K1 hM5, Fluo-4 calcium flux, ACh EC80, dose response (AID 743110)

Sequence of Muscarinic acetylcholine receptor M5 (Homo sapiens) (P08912 whole entry, looked up): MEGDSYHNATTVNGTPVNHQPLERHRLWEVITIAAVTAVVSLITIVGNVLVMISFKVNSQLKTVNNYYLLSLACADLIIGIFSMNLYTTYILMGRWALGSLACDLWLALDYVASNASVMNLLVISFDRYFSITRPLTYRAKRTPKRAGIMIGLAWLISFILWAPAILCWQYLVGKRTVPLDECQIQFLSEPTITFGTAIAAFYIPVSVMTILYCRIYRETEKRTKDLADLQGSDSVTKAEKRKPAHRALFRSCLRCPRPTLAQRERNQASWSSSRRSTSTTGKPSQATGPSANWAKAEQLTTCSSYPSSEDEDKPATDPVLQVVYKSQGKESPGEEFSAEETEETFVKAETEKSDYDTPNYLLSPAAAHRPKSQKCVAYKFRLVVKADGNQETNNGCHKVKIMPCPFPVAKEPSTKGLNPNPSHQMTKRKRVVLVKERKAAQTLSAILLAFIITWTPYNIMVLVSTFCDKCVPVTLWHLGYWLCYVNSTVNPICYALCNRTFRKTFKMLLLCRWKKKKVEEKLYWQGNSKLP

Row | Structure (SMILES) | outcome
1 | CC(=O)c1cccc(OCc2cccc(C(=O)N(C)C(C)c3ccccn3)c2)c1 (stereo not given) | inactive
2 | CC(=O)c1cccc(OCc2cc(C(=O)NC(C)c3ccccn3)no2)c1 (stereo not given) | inactive
3 | CC(=O)c1cccc(N(Cc2cc(C(=O)N(C)C(C)c3ccccn3)no2)C(=O)c2ccccc2)c1 (stereo not given) | inactive
4 | CC(c1ccccn1)N(C)C(=O)c1cc(COc2cccc(Br)c2)on1 (stereo not given) | inactive
5 | CC(=O)c1cccc(OCc2ccc(C(=O)N(C)C(C)c3ccccn3)cc2)c1 (stereo not given) | inactive
